Bioassay records: PubChem, National Center for Advancing Translational Sciences (NCATS)
Only a selection was taken, and hits are over-represented in it overall.
PKM2 act – PKM2 (human) enzyme activation | purified PKM2, Kinase-Glo ATP luminescence, activation; response scale: 0% is enzyme alone, no compound | Potency, µM (highest dose often 57.5 µM), usual class: activators | hit rate 0.34% among 260,000; note: nearly all actives have a fitted effect of over 55% in size
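Kinase-Glo luminescence reports ATP generated from ADP (0.1 mM) and PEP (0.5 mM) by purified hPK-M2 after 1 h at room temperature, pH 7.2 imidazole buffer; intermediate enzyme activity allows detecting inhibitors and activators.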
KDM4E inh – inhibitors of human JMJD2E histone demethylase; JMJD2E catalytic domain, FDH-coupled NADH fluorescence (FDH is formaldehyde dehydrogenase); Potency, µM (doses to about 57.1 µM), most hits filed as inhibitors; hit rate 1.6% among 230,000; active = well fitted inhibition curve with a large enough effect, not every such curve was filed as active; inconclusive = small, poorly fitted or top-dose-only effect, or another doubt; inactive = no such curve, though single readings can be large or run the other way; note: nearly all actives have a fitted effect of over 50% in size
Target sequence (B2RXH2 1-337 limits assumed): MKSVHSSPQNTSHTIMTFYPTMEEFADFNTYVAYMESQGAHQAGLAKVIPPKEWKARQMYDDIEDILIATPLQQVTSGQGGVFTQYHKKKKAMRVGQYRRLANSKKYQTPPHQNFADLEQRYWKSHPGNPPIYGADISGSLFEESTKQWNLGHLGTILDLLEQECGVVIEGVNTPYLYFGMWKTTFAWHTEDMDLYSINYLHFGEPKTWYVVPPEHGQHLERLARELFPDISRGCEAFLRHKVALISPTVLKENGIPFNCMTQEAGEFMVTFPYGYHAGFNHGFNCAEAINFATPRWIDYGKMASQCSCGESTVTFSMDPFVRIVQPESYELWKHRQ
RECQ1 inh – RECQ1 (human) helicase inhibition | RECQ1 DNA unwinding, red fluorescence kinetic read | Potency, µM (top dose mostly 57.3 µM), actives largely listed as inhibitors | hit rate 0.54% among 240,000; note: nearly all actives have a fitted effect of over 30% in size
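RECQ1T1 50 nM; forked duplex (20 bp + 30-nt ss tails) 200 nM, ATP 2 mM final; pH 8.0, 2 mM MgCl2, 2.5 ug/ml poly(dI-dC); 15 min compound preincubation; discontinuous kinetic read over 2 h at RT.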
BLM inh – blocks DNA unwinding by human BLM helicase. recombinant BLM DNA unwinding, fluorescence dequenching. Potency, µM (series often up to 56.1 µM), hits mostly inhibitors. hit rate 0.2% among 350,000. AID 2528; note: nearly all actives have a fitted effect of over 35% in size
APE1 inh – inhibitors of human APE1 endonuclease; AID 2517; hit rate 0.35% among 350,000; P27695; recombinant APE1, TAMRA/BHQ-2 abasic DNA cleavage fluorescence; Potency, µM (titrated, usually from 65.8 µM), most hits filed as inhibitors; note: nearly all actives have a fitted effect of over 55% in size
Target sequence (P27695 whole entry, looked up): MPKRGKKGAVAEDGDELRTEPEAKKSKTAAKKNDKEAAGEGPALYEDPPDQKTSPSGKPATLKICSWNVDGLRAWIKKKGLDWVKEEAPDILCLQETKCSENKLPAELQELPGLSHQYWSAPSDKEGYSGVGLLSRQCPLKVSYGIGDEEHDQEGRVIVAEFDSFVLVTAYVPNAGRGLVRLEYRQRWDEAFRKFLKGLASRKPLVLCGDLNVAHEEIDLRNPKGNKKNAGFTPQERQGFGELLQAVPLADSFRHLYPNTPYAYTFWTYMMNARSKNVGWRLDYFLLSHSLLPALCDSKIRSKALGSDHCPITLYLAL
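APE1 at 0.75 nM preincubated 15 min at room temperature with compound. Reaction then started with 50 nM double-stranded THF-abasic substrate labelled with TAMRA/BHQ-2, and 525/598 nm fluorescence read kinetically. Activity taken as third-minus-first read difference, normalized to DMSO and NSC13755 controls.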
Hits are given with their value; 0 = inactive; ? = inconclusive; - = not tested or not shown; ! = repeats disagree; [ ] = dose if it differs, or a comment. Unless noted, calls come from the whole dose curve; as a rule, active = well fitted curve in the direction sought with a large enough effect; inconclusive = small, poorly fitted or top-dose-only effect, or another doubt; inactive = no such curve, though single readings can be large; an effect the other way counts as inactive or inconclusive.

SMILES | PKM2 act | KDM4E inh | RECQ1 inh | BLM inh | APE1 inh
Cc1nn(CC(=O)NCC(C)c2ccccc2)c(=O)c2cc3ccccc3n12 (stereo not drawn) | - | - | - | 0 | -
COc1cccc(/C=N/NC(=O)c2cc(-c3cccn3C)n[nH]2)c1O | 0 | 16µM | 0 | 0 | 0
CCN(CC)CC(=O)Nc1cccc2c1C(=O)c1ccccc1C2=O | 0 | 0 | 0 | 0 | 0
C[C@]12CC[C@@H]3c4ccc(O)cc4CC[C@H]3[C@@H]1CC[C@@H]2O | 0 | 0 | 31.6µM! | 0 | 0
Cc1ccc(-c2cc(C(=O)O)c3cc(Br)ccc3n2)o1 | 0 | ? | ? | 0 | 0
COC(=O)C1=C(C)N(Cc2ccccc2)C(=NCc2ccco2)N[C@H]1c1ccc(Br)cc1 | 0 | - | - | 0 | -
CC1=CC2(O)OCCN(CCO)C2=CC1=O (stereo not drawn) | 0 | 25µM | 25µM | ? | ?
CSCC[C@H](NC(=O)[C@H](CC(C)C)NC(=O)[C@H](Cc1c[nH]c2ccccc12)NC(=O)[C@H](CCC(N)=O)NC(=O)[C@@H](NC(=O)[C@H](Cc1ccccc1)NC(=O)[C@H](CC(=O)O)NC(=O)[C@H](CCC(N)=O)NC(=O)[C@H](C)NC(=O)[C@H](CCCNC(=N)N)NC(=O)[C@H](CCCNC(=N)N)NC(=O)[C@H](CO)NC(=O)[C@H](CC(=O)O)NC(=O)[C@H](CC(C)C)NC(=O)[C@H](Cc1ccc(O)cc1)NC(=O)[C@H](CCCCN)NC(=O)[C@H](CO)NC(=O)[C@H](Cc1ccc(O)cc1)NC(=O)[C@H](CC(=O)O)NC(=O)[C@H](CO)NC(=O)[C@@H](NC(=O)[C@H](Cc1ccccc1)NC(=O)[C@@H](NC(=O)CNC(=O)[C@H](CCC(N)=O)NC(=O)[C@H](CO)NC(=O)[C@@H](N)Cc1cnc[nH]1)[C@@H](C)O)[C@@H](C)O)C(C)C)C(=O)N[C@@H](CC(N)=O)C(=O)N[C@H](C(=O)O)[C@@H](C)O | - | - | 0 | 0 | 0
Cc1cccc(-c2noc(-c3cc(C(C)C)[nH]n3)n2)c1 | - | - | - | 0 | -
O=C(NCC1CC1)[C@H]1C[C@@H]1[C@H](NP(=O)(c1ccccc1)c1ccccc1)c1ccccc1 | 0 | 0 | 0 | 0 | 0
COC(=O)C1C2CC3c4[nH]c5cc(OC)ccc5c4CCN3CC2CC(OC(=O)c2cc(OC)c(OC)c(OC)c2)C1OC (stereo not drawn) | - | 20µM | 0 | 0 | ?
Cc1cc(C)c2sc(NNC(=O)c3ccc(S(=O)(=O)N4CCc5ccccc5C4)cc3)nc2c1 | 0 | 13µM | 0 | 0 | 0
Cc1ccc(C(=O)C(c2ccccc2)N2Cc3ccccc3C2=N)cc1 (stereo not drawn) | 0 | 6.3µM | 0 | 0 | 0
O=P(c1ccccc1)(c1ccccc1)c1nc(-c2ccccc2)oc1N1CCOCC1 | 0 | ? | 0 | 0 | 0
c1ccc(C(NCc2cccnc2)(c2ccccc2)c2ccccc2)cc1 | - | - | 0 | 0 | 0
CCCCCCCCCCCCCCC1CO1 (stereo not drawn) | - | - | 0 | - | 0
CCNC(=S)/C(=C(/[O-])c1ccc([N+](=O)[O-])cc1)[n+]1ccccc1 | 0 | 0 | 0 | 0 | 0
Cc1ccc(NC2c3ncccc3C(=O)N2c2ccccc2C)cc1C (stereo not drawn) | 0 | 14µM | 0 | 0 | 0
C=C1CC2C(=O)N(Cc3cc(OC)ccc3OC)C(C(=O)OCC)C1N2C (stereo not drawn) | - | - | 0 | 0 | ?
CCOC(=O)C1=C(C)N=c2s/c(=C/c3cccc([N+](=O)[O-])c3O)c(=O)n2C1c1ccc(OC)cc1OC (stereo not drawn) | 0 | - | - | ? | 23.8µM
CCOc1ccc(NC(=O)c2oc3ccccc3c2NC(=O)COc2cccc(OC)c2)cc1 | - | - | - | 0 | -
COc1ccc(-n2c(SCC(=O)NCC3CCCO3)nc3ccccc32)cc1 (stereo not drawn) | 0 | 0 | 0 | 0 | 0
CCCCNC(=O)Nc1ccnn1C1CCCCC1 | 3.98µM | 0 | 0 | 0 | 0
CCS(=O)(=O)c1ccc(N=Nc2ccc(O)c3ncccc23)c(OC)c1 | 0 | 14µM | 0 | 0 | 0
NNc1ccccc1C(F)(F)F | 0 | 0 | 0 | 0 | 35µM
SMILES | PKM2 act | KDM4E inh | RECQ1 inh | BLM inh | APE1 inh
Cc1ccc(C(=O)Nc2ccc(N3CCCC3)cc2)c(C)c1 | 0 | 25µM | 0 | 0 | 0
COCCCNC(=S)N/N=C/c1ccccc1O | 0 | 28.2µM | 0 | 0 | 0
NC(=O)c1ccc[n+]([C@@H]2O[C@H](COP(=O)([O-])OP(=O)(O)OC[C@H]3O[C@@H](n4cnc5c(N)ncnc54)[C@H](O)[C@@H]3O)[C@@H](O)[C@H]2O)c1 | - | - | - | - | 0
CC(C)(C)NS(=O)(=O)c1cccc(-c2nnc(SCC(=O)Nc3ccc(C(=O)O)cc3)n2-c2ccc(F)cc2)c1 | - | - | - | - | 0
OC[C@H]1O[C@@H](O[C@H]2[C@H](O)[C@@H](O)[C@H](O)O[C@@H]2CO)[C@H](O)[C@@H](O)[C@@H]1O | - | - | - | - | 0
CCCCCCCCC#CCC#CCC#CCCCC(=O)O | - | 0 | 20µM! | 0 | ?
CN(c1ncnc2onc(-c3cccc(Cl)c3)c12)C1CCCCC1 | - | - | - | 0 | -
CCOC(=O)c1c(C)oc2c1c1c(c3ccccc32)OCN(CCCC(=O)O)C1 | 0 | 10µM | 0 | 0 | 0
CN(Cc1ccco1)c1cc(-c2ccoc2)ncn1 | - | - | 0 | 0 | ?
CC[C@H](C)[C@H](N)C(=O)N[C@H]1CCC(=O)NCC(C(=O)N[C@@H](Cc2ccc(O)cc2)C(=O)N[C@@H](CCCNC(=N)N)C(=O)N[C@@H](CC(C)C)C(=O)N[C@@H](CCCNC(=N)N)C(=O)N[C@@H](Cc2ccc(O)cc2)C(N)=O)NC(=O)[C@@H]2CCCN2C(=O)[C@@H](NC(=O)[C@@H](N)[C@@H](C)CC)CCC(=O)NCC(C(=O)N[C@@H](Cc2ccc(O)cc2)C(=O)N[C@@H](CCCNC(=N)N)C(=O)N[C@@H](CC(C)C)C(=O)N[C@@H](CCCNC(=N)N)C(=O)N[C@@H](Cc2ccc(O)cc2)C(N)=O)NC(=O)[C@@H]2CCCN2C1=O (stereo partly drawn) | - | - | 0 | 0 | 0
COc1ccc(-c2nc3sc(CCNC(=O)C(=O)Nc4ccc(C)c(F)c4)c(C)n3n2)cc1 | - | - | - | 0 | -
Cc1ccccc1C(=O)Nc1ccc2c(C#N)c3nc4ccccc4nc3n2c1 | 0 | ? | 32µM | ? | ?
COc1ccc(-c2cc3ccc(O)c(CN4CCCC4)c3oc2=O)cc1OC | - | - | - | 0 | -
COC(=O)c1cnn2c(C)c(Cc3cccc(F)c3)c(C)nc12 | 0 | 3.55µM | 0 | 0 | 0
C[n+]1c2cc(N)ccc2cc2ccc(N)cc21 (tested in a mixture with another compound) | - | - | - | - | 25.1µM
CCOC(=O)Cc1csc(-n2sc3ccccc3c2=O)n1 | 0 | 10µM | 0 | 0 | 0
COC(=O)/C(C#N)=C/c1ccc(-c2ccc(S(N)(=O)=O)cc2)o1 | 0 | ? | 3.16µM | 0 | 0
O=C1c2ccccc2C(=O)c2c1cccc2-n1nnc2ccccc21 | 0 | 0 | 0 | 0 | 0
Cc1nc2c(ccc3nc(NC(=O)Cc4cccc5ccccc45)sc32)s1 | 0 | 0 | 0 | 0 | ?
CCn1nnnc1-c1ccc(OC)c(S(=O)(=O)Nc2ccc(C)c(C)c2)c1 | 16µM | 0 | 0 | 0 | 0
CCOc1cc(N2CCOCC2)c(OCC)cc1NC(=O)CN1CCCC1 | 0 | 25.1µM | 0 | 0 | 0
C#C[C@]1(O)CCC2C3CCC4=Cc5oncc5C[C@@]4(C)C3CC[C@@]21C (stereo partly drawn) | - | 0 | 0 | 0 | 0
CC1(C)Cc2c(C#N)c(N3CCN(C(=O)c4ccco4)CC3)nc(-c3ccco3)c2CS1 | ? | 0 | 0 | ? | 0
COc1ccc(Cn2c3nc4ccccc4nc3c3c(=O)n(Cc4ccco4)cnc32)cc1 | ? | ? | 28µM | 0 | ?
CCSC1=N/C(=C\c2ccc(C(=O)O)cc2)C(=O)S1 | 0 | 0 | 0 | 0 | 0
SMILES | PKM2 act | KDM4E inh | RECQ1 inh | BLM inh | APE1 inh
CCCCSCCCNC(=O)CN1C(=O)COc2ccc(S(=O)(=O)N3CCCC3)cc21 | - | - | - | 0 | -
Cc1csc(SCC(=O)Nc2ccc(S(=O)(=O)N3CCCC3)cc2)n1 | 20µM | 0 | 0 | 0 | 0
COc1cc(Cl)c(S(=O)(=O)NCCc2c(C)[nH]c3c(C)cccc23)cc1Cl | - | - | - | 0 | -
CC(=O)C1=C(c2ccc(Cl)c(Cl)c2)N(C(C)=O)n2cnnc2S1 | - | - | - | 0 | -
O=C(NC1CC1)c1cc(-c2cccs2)on1 | - | - | - | - | 0
CC(=O)n1cc([C@@H]2C=C(C(=O)N3CCN(Cc4ccccc4)CC3)O[C@H](OCc3ccc(CO)cc3)C2)c2ccccc21 | 0 | 20µM | 0 | 0 | 0
CN(C)CCOc1cccc(Cl)c1 | 0 | 22µM | 0 | 0 | 0
